Measured values as given in the supplement of paper PMC10849652.
About 7,900 targets were measured; listed, in parts, are those with a hit and a random draw of the rest. About 0.6% of all pairs of compound and target were hits.

These targets were tested with c1cn2cc(-c3ccc4cn[nH]c4c3)nc(Nc3ccc(N4CCOCC4)cc3)c2n1 [entospletinib] (assay: log2 fold change, soluble protein after heating vs DMSO (PISA); higher = thermal stabilisation; K562 cells, 10 uM, 30 min; active = over 0.2 and 3.5 SD of the protein, either way, in both replicates (recomputed)).
How it was run: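 K562 cells at 2×10^6 cells/mL were exposed to 10 μM compound for 30 min, then aliquots were heated for 3 min across 48°C-58°C, pooled, and extracted in PBS containing 0.5% NP-40 at 4°C. The supernatant after 21,000xg for 90 min was taken as soluble protein and measured by TMTpro 16plex LC-MS/MS with channel sums equalised. Thermal stability is reported relative to control samples, with values from duplicates. Fold changes are given on a log2 scale.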

UniProt O95801, sequence (O95801 whole entry, looked up): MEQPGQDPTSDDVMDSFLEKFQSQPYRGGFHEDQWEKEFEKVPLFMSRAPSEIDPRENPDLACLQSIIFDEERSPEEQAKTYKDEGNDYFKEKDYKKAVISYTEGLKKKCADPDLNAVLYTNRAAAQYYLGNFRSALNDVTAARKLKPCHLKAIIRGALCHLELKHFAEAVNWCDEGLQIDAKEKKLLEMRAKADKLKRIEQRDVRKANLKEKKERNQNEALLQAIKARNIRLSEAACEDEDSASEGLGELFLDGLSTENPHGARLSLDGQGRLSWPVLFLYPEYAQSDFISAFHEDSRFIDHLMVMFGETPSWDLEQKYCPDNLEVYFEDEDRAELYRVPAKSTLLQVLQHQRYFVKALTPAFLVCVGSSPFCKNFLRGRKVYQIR
UniProt Q9NYU2, sequence (Q9NYU2 whole entry, looked up): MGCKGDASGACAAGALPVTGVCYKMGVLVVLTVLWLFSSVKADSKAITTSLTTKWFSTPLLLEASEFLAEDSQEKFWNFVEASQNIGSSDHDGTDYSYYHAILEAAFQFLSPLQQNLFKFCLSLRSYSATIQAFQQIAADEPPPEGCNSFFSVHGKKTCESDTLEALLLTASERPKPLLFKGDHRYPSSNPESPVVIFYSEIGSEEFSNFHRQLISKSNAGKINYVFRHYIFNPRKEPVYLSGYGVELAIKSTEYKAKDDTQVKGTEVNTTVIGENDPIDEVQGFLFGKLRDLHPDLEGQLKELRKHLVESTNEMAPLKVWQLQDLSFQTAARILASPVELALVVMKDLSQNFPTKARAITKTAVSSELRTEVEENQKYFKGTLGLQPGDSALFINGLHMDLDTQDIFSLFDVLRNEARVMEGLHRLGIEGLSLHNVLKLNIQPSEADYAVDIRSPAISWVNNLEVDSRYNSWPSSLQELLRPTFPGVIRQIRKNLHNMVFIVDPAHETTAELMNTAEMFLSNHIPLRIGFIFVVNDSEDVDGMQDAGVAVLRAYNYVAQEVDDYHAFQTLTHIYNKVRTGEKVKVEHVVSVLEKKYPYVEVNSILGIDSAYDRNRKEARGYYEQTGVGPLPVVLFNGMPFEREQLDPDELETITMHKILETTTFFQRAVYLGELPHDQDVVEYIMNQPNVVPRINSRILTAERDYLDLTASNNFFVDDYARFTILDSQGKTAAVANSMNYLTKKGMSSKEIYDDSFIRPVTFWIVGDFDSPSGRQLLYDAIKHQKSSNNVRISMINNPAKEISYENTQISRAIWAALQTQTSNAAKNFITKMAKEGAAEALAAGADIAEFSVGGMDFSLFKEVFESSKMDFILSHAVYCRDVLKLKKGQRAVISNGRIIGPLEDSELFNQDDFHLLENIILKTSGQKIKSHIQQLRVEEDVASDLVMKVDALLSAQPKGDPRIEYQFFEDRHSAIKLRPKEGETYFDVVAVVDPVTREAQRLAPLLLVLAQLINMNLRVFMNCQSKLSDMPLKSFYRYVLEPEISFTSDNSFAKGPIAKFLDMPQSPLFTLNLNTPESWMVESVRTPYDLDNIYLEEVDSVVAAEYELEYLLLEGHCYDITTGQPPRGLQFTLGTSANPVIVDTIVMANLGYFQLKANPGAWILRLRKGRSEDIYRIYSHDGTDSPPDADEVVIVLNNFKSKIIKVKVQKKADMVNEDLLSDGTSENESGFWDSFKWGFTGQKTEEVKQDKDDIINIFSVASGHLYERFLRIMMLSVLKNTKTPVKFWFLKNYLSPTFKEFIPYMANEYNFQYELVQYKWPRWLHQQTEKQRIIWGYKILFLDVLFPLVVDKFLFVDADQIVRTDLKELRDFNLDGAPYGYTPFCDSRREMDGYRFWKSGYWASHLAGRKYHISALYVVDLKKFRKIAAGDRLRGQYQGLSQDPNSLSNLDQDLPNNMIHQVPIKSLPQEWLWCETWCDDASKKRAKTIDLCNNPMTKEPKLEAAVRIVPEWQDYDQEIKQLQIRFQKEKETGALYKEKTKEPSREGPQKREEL
UniProt A6NIH7, sequence (A6NIH7 whole entry, looked up): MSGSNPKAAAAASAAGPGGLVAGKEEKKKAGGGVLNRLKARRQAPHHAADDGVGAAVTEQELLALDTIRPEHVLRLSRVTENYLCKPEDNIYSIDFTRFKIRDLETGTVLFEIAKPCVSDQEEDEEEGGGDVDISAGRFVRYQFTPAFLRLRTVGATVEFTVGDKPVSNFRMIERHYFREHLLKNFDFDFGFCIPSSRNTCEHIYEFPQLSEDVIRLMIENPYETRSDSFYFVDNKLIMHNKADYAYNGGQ
UniProt O43617, sequence (O43617 whole entry, looked up): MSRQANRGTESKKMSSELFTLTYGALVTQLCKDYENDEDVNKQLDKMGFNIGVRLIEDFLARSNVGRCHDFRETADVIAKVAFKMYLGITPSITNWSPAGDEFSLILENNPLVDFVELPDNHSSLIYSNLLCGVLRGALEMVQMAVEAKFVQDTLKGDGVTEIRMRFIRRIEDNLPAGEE
UniProt Q9P253, sequence (Q9P253 whole entry, looked up): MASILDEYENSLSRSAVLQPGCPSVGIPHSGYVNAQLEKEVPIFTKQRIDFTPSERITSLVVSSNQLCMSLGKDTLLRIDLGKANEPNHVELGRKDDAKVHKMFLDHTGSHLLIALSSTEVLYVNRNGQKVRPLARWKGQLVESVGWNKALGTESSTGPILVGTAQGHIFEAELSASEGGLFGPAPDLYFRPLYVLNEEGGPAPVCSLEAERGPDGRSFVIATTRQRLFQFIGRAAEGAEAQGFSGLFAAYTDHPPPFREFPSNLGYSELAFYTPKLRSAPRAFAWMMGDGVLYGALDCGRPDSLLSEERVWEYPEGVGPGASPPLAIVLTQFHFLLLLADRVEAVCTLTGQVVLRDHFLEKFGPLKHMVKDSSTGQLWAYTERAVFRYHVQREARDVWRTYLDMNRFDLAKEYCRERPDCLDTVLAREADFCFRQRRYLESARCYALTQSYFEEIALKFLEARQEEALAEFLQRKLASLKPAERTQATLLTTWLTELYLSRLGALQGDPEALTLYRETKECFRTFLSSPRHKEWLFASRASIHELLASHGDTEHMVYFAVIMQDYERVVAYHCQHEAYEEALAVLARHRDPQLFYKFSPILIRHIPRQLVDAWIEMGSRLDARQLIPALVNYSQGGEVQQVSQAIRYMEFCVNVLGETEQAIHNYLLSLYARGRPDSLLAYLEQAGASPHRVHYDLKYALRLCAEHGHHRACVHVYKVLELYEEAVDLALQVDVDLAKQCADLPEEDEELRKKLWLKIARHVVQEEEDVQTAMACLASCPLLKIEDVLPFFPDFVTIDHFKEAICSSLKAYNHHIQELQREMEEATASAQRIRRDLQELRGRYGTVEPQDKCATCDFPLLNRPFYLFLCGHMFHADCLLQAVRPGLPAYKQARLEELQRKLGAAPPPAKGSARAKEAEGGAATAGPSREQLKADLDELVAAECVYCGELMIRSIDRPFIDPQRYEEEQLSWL
UniProt Q5R3I4, sequence (Q5R3I4 whole entry, looked up): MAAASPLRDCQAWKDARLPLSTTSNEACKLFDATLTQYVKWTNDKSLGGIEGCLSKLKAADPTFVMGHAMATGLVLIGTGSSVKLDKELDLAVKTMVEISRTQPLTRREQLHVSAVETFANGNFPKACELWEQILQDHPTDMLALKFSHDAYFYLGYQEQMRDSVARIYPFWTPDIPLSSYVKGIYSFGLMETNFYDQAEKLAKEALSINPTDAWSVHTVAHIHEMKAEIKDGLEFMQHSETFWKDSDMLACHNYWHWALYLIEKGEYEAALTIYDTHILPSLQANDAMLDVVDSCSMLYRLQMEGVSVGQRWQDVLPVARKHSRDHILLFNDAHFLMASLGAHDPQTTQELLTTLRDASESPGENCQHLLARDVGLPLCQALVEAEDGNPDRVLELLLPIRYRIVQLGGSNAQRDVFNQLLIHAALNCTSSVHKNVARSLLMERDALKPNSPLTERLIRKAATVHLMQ
UniProt Q9NZ09, sequence (Q9NZ09 whole entry, looked up): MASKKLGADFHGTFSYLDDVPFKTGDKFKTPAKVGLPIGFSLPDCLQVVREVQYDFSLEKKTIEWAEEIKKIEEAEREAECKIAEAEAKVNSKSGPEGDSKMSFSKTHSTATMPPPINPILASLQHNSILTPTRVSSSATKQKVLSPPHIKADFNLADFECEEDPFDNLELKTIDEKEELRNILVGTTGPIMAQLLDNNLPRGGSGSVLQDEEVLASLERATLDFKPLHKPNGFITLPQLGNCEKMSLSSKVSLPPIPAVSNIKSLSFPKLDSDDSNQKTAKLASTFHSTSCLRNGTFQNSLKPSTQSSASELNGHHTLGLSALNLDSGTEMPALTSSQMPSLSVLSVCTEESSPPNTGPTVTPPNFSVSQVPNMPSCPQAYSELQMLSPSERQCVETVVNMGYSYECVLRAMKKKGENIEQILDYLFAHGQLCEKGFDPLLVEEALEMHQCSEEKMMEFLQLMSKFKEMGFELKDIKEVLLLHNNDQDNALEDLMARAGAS
UniProt Q9H4I3, sequence (Q9H4I3 whole entry, looked up): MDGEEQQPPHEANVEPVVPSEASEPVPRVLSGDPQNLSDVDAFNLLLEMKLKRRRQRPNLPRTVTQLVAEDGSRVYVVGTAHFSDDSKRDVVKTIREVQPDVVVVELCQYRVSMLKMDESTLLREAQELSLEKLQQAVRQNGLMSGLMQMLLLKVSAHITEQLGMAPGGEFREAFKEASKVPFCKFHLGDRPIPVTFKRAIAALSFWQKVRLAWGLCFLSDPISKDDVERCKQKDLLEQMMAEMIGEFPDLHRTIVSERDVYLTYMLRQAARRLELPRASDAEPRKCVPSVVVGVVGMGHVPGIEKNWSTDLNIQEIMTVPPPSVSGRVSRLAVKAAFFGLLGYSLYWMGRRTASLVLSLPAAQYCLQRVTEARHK

log2 fold change, inactive:
TMEM263 (UniProt Q8WUH6) -0.032
TRAM1 (UniProt Q15629) 0.145
UBC (UniProt P0CG48) 0.068
TMEM189-UBE2V1 (UniProt I3L0A0) -0.017
WDR11 (UniProt Q9BZH6) -0.403
TRABD (UniProt Q9H4I3) 0.047
WDR47 (UniProt O94967) 0.011
WDR46, A0A0G2JJL1 0.023
TTC4 (UniProt O95801) -0.002
TOP2A isoform 4 (UniProt P11388) 0.119
VPS18 (UniProt Q9P253) -0.07
TTC38 (UniProt Q5R3I4) -0.114
UGGT1 (UniProt Q9NYU2) -0.018
WASHC2A (UniProt Q641Q2) 0.03
UBAP1 isoform 4 (UniProt Q9NZ09) 0.005
UNC119B (UniProt A6NIH7) -0.055
TRAPPC3 (UniProt O43617) -0.013
